Screening results deposited in PubChem BioAssay by several laboratories.
A selection: hits, their analogues and other compounds. The true share with any hit is near 1.5%.
E coli Lon inh: E. coli protease La inhibition. P0A9M0. purified E. coli Lon protease, fluorescence polarization. inhibition, % at 7.94 µM. 0.42% of 360,000 active. AID 602123; in the data active = inhibition above about 13%, passing the limit was not always enough;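 also: 0% = enzyme with probe and DMSO and 100% = no enzyme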
EBV gp42 inh: blocks Epstein-Barr virus glycoprotein 42 binding; inhibition, % (tested at 21.74 µM); 0.42% of 220,000 active; AID 1085; Fluorescence polarization binding assay, mP read-out; in the data active = inhibition above about 50%
Target sequence (Q1HVG2 whole entry, looked up): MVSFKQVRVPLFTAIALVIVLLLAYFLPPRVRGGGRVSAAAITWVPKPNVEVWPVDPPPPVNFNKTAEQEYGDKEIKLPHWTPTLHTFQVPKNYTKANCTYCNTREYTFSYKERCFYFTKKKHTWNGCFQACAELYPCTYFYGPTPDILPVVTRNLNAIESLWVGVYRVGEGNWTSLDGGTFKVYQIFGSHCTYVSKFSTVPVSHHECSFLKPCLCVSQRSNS
GLD-1 RNA inh: GLD-1-TGE RNA interaction inhibition (C. elegans); Q17339; AID 2280; inhibition, % at 5.96 µM; purified GLD-1 + fluorescein TGE RNA, fluorescence polarization; 0.44% of 320,000 active;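 active = percent inhibition above a per-plate cutoff, the plate mean of test compounds plus 3 SD, cut at about 30% in these data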;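 also: 0% = DMSO wells with GLD-1 and probe and 100% = wells lacking GLD-1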
BCLXL inh: blocks human Bcl-xL binding to Bim BH3 peptide; AID 2129; GST-Bcl-xL / FITC-Bim BH3 peptide fluorescence polarization; inhibition, % at 10.9 µM; 0.7% of 320,000 active;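 active = inhibition above the mean of all tested compounds plus 3 SD, cutoff set per campaign, cut at about 30% in these data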;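 also: 0% = DMSO wells and 100% = unlabeled Bim-BH3 peptide competitor; inhibitors lower millipolarization by displacing the labeled peptide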
MCL1-BIM inh: MCL1-BIM-BH3 interaction inhibition (human); inhibition, % at 10.9 µM; GST-MCL1 / FITC-Bim-BH3 fluorescence polarization; 0.68% of 320,000 active;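 active = inhibition above the mean inhibition of all tested compounds plus 3 SD, set per campaign, cut at about 40% in these data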;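 also: 0% = DMSO wells and 100% = unlabeled Bim-BH3 peptide control; higher means more loss of mP so more displacement of Bim peptide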
Target sequence (Q07820 whole entry, looked up): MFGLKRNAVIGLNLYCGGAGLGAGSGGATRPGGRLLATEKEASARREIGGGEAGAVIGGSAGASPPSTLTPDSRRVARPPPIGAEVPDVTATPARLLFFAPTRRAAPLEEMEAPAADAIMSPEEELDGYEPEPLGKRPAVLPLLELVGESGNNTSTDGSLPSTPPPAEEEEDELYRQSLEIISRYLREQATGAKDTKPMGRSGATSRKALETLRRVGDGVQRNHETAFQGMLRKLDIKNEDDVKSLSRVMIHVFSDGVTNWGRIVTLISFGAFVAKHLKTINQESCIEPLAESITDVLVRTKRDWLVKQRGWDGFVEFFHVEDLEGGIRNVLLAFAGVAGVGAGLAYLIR
MEX-5 binding: C. elegans MEX-5 TCR-2 RNA binding activity; Q9XUB2; MEX-5/FITC-TCR2 RNA binding, fluorescence polarization; stronger effect = lower value; activity score (negative = inhibition of binding), % at 10 µM; 0.38% of 300,000 active; AID 1832;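 active = inhibition past about -25% in most replicates, and total fluorescence under double the plate's negative control median, limit read from the data; inconclusive = replicates evenly split on the limit, or fluorescence at least double controls; inactive = too little inhibition in most replicates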;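 also: 0% = DMSO and -100% = 5 µM competing unlabeled TCR2 RNA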
BCLXL inh confirm: counter-screen for MCL1 inhibitors: confirmation of human Bcl-xL inhibitors. shares compounds with MCL1-BIM inh. GST-Bcl-xL / FITC-Bim BH3 peptide FP binding. inhibition, % at 10.9 µM. 54% of 1,700 active;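 active = inhibition above a cutoff equal to the mean inhibition of all tested compounds plus 3 SD, cut at about 30% in these data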;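 also: 0% = DMSO wells and 100% = unlabeled Bim BH3 control peptide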
MCL1 BIM confirm: MCL1-BIM-BH3 interaction inhibition, confirmation | shares compounds with MCL1-BIM inh | GST-MCL1 / FITC-Bim-BH3 fluorescence polarization | inhibition, % at 10.9 µM | 61% of 1,700 active | AID 2168;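 active = inhibition above the average of all tested compounds plus 3 SD, cut at about 40% in these data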;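 also: 0% = DMSO wells and 100% = unlabeled Bim-BH3 control peptide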
GLD1 RNA confirm: GLD-1 TGE RNA interaction inhibition, confirmation; 10% of 550 active; GLD-1/FL-TGE RNA fluorescence polarization, biochemical; inhibition, % at 5.96 µM; shares compounds with GLD-1 RNA inh; AID 2459;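 active = average inhibition across triplicates above the hit cutoff set in the primary screen, cut at about 32% in these data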;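 also: 0% = GLD-1 with RNA probe and DMSO and 100% = wells lacking GLD-1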
eLon confirm: confirmation of E. coli Lon protease inhibitors; shares compounds with E coli Lon inh; purified E. coli Lon, fluorescence polarization; inhibition, % at 7.94 µM; 31% of 1,400 active; AID 602230; in the data active = inhibition above about 16%;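 also: 0% = enzyme with probe and DMSO and 100% = no enzyme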
Numbers without * were called inactive; ? = inconclusive; nt = not tested or not shown; + = active, no number.

SMILES	E coli Lon inh	EBV gp42 inh	GLD-1 RNA inh	BCLXL inh	MCL1-BIM inh	MEX-5 binding	BCLXL inh confirm	MCL1 BIM confirm	others
COC(=O)[C@@]1(C#N)[C@@H]2C=CC(C(C)=O)=CN2[C@@H](C(N)=O)[C@@H]1c1ccc(F)cc1	-9.6	119.2*	43.9*	72.2*	81.4*	-56.7*	149.0*	188.8*	GLD1 RNA confirm=97.3*
CN1C(=O)c2ccccc2Sc2ccc(C(=O)N3CCC4(CC3)OCCO4)cc21	0.6	2.4	1.0	2.6	4.1	-0.5	nt	nt
COc1cc2c(C(=O)N3CCN(C)CC3)c(C)n(C)c2cc1Br	19.6*	0.1	37.6*	39.8*	42.0*	-10.0	nt	nt	GLD1 RNA confirm=5.2
COc1ccc(CN2C(=O)NC(=O)/C(=C\c3cc(OC)c(OC)c(OC)c3)C2=O)cc1	-18.7	-9.5	-16.3	-8.6	-1.5	-4.0	nt	nt
COc1ccc(C)cc1NC(=O)N1CCC2(CC1)OCCO2	-4.8	7.3	4.0	8.2	16.2	1.1	nt	nt
CN1C[C@H](CO)C=C2c3cccc4[nH]cc(c34)C[C@H]21	84.2*	57.5*	63.6*	70.0*	79.1*	?	65.1*	86.7*	GLD1 RNA confirm=16.6;eLon confirm=7.4
O=c1[nH]c(=S)n(-c2ccc(Cl)cc2)c(O)c1C=Nc1ccc(N2CCOCC2)cc1	-38.0	45.5	-20.8	166.0*	+	-41.3*	185.4*	+
Cc1cc(/C=C2/C(=O)NC(=O)N(c3ccc(Br)cc3)C2=O)c(C)n1C	-35.3	19.9	-7.0	8.0	6.1	-11.2	nt	nt
O=C1NC(=O)N(Cc2ccc(F)cc2)C(=O)/C1=C\c1ccc([N+](=O)[O-])s1	-157.6	-2.1	-8.4	21.7	40.4*	-11.2	16.8	43.6*
COc1ccc(N2C(=O)NC(=O)/C(=C\c3ccc([N+](=O)[O-])s3)C2=O)cc1	-26.4	4.0	-4.0	21.1	41.0*	-23.6	43.8*	54.6*
CCN1/C(=C\C=C\C2=[N+](CC)c3ccccc3C2(C)C)C(C)(C)c2ccccc21	+	6.5	+	+	+	?	+	+
Cc1ccc(/C=C2/Sc3ccc(C(=O)N4CCC5(CC4)OCCO5)cc3NC2=O)cc1	16.6	nt	75.4*	105.9*	125.4*	-29.3*	108.2*	131.0*
Nc1cc2nc3ccccc3nc2cc1N	6.2	179.0*	36.0*	95.6*	140.4*	?	+	+	GLD1 RNA confirm=60.6*
Cc1cc(OC(C)C(=O)N[C@H](C(=O)O)c2ccccc2)c2c3c(c(=O)oc2c1)CCC3 (some centres undefined)	-1.9	nt	-0.6	-0.9	-2.9	3.7	nt	nt
Cc1ccsc1C(=O)C1CCCN(Cc2cnc(N3CCCC3)s2)C1 (centres undefined)	-1.3	9.0	-5.5	4.0	2.9	1.2	nt	nt
COC(=O)C1=C(c2ccc(S(C)(=O)=O)cc2)C[C@@H]2CC[C@H]1N2C(=O)NCC1CC1	-5.8	nt	2.7	1.8	5.0	0.8	nt	nt
Cc1ccn2nc(S(=O)(=O)Nc3c(F)cccc3F)nc2n1	-5.9	3.5	0.4	4.4	9.2	-2.3	nt	nt
COC(=O)C1C(O)C(C)C(O)C(C)/C=C\C=C(/C)C(=O)Nc2c(C)c(OC(C)=O)c3c(c2O)C(=O)C(C)=C2OCOC(=C23)/C(C)=C/C(C)(O)C(O)C(C)C1O (centres undefined)	-6.9	-3.4	9.4	7.4	7.6	1.3	nt	nt
CN(C)[C@@H]1C(=O)C(C(N)=O)=C(O)[C@@]2(O)C(=O)C3=C(O)c4c(O)cccc4[C@@](C)(O)C3C[C@@H]12 (some centres undefined)	-7.1	nt	1.5	25.2	50.6*	-9.3	16.7	26.3
O=[N+]([O-])c1ccc2nc(N3CCNCC3)ccc2c1	nt	nt	3.1	2.5	6.8	1.6	nt	nt
Nc1c2c(nc3ccccc13)CCN(Cc1ccccc1)C2	197.8*	nt	96.6*	167.0*	+	-3.2	72.1*	100.9*	eLon confirm=1.8
COc1ccc(/C=C2/C(=O)NC(=O)N(c3ccccc3)C2=O)cc1CN1C(=O)c2ccccc2C1=O	-3.6	-3.9	-4.0	-5.4	-10.8	-4.7	nt	nt
CC1=NCCc2c1[nH]c1cc(O)ccc21	+	nt	+	+	+	nt	+	+	eLon confirm=+
Cc1ccc(/C=C2\C(=O)NC(=S)N(c3ccc(F)cc3)C2=O)o1	-31.6	nt	nt	nt	nt	-4.4	nt	nt
CN1Cc2c(c(C#N)c(N)n(C)c2=S)CC1(C)C	39.7*	52.4*	46.1*	94.3*	102.7*	-48.0*	144.0*	184.6*	GLD1 RNA confirm=26.9
SMILES	E coli Lon inh	EBV gp42 inh	GLD-1 RNA inh	BCLXL inh	MCL1-BIM inh	MEX-5 binding	BCLXL inh confirm	MCL1 BIM confirm	others
O=C1NC(=O)C(Cc2ccccc2)(Cc2ccccc2)C(=O)N1Cc1ccccc1	-1.8	nt	nt	nt	nt	nt	nt	nt
O=C1NC(=S)N(c2ccccc2)C(=O)/C1=C/c1ccco1	-63.5	nt	25.4	47.0*	52.7*	-93.1*	17.6	24.5
O=c1[nH]c(O)c(/C=C2\C=Nc3ccc(OCc4ccccc4)cc32)c(=O)[nH]1	26.9*	nt	45.7*	167.1*	188.0*	?	125.5*	153.1*	eLon confirm=30.4*
O=c1[nH]c(=O)n(C2CCCCC2)c(O)c1C=Nc1ccc(N2CCOCC2)cc1	-2.4	-0.9	2.8	3.8	1.9	-0.1	nt	nt
COc1ccc2c(c1)C1OCCNC1CC2 (centres undefined)	-6.9	nt	nt	nt	nt	nt	nt	nt
N#CCCn1cc(C(=O)Nc2ccc(F)cc2)c(-c2ccc([N+](=O)[O-])cc2)n1	6.5	-2.0	-1.2	6.1	0.0	-0.3	nt	nt
O=C1C(Cl)=CC(=Nc2ccc(O)cc2)C=C1Cl	-4.5	nt	0.9	29.4	43.6*	nt	40.4*	59.9*
O=C(c1ccc2nc(-c3ccco3)c(-c3ccco3)nc2c1)N1CCC2(CC1)OCCO2	-0.3	-9.3	21.9	52.2*	69.0*	nt	33.6*	38.7
O=C(c1cccs1)C1CN2CCC1CC2 (centres undefined)	-6.4	-13.6	1.9	2.0	3.0	1.0	nt	nt
Nc1cccc(N=Cc2c(O)n(Cc3ccc(F)cc3)c(=O)[nH]c2=O)c1	-25.1	-17.8	-63.5	66.4*	83.8*	0.1	15.7	1.6
CCN(CC)P(c1n(C)cc[n+]1C)N(CC)CC	-9.7	-29.2	6.2	-15.5	-22.0	0.0	nt	nt
CC1=C[C@@H]2c3cccc4[nH]cc(c34)C[C@H]2N(C)C1	116.1*	nt	118.2*	168.9*	+	-57.8*	141.1*	163.2*	eLon confirm=66.5*
